Reference: the OligoGym collection

target: TBC1D7; experiment: pooled miR-30 sensor sort-seq; sequence = guide strand; conditions: shRNA

| Sequence | sensor-assay potency score (higher = more potent) |
| --- | --- |
| TATCTTCTCTGCACTGTTCAGT | 0.23 |
| TAACTTCCCAGACTCCAGCTGA | -0.346 |
| TTCGACAGCTACAAAAACTAGG | -0.269 |
| AAGAACACAATGCTCACTGTGG | -0.247 |
| TCTCATAATATACTGAACGAAA | -1.27 |

target: TBPL2; experiment: as above; conditions: shRNA

| Sequence | sensor-assay potency score (higher = more potent) |
| --- | --- |
| ATTTTCTTGCTGCAAGTCGAGA | -1.3 |
| TATGACAGCAGCAAACCTCTTT | -0.118 |
| TTTTAGAATAGGATAGATGTTT | -0.912 |
| TTCCTGGGTAACTTCATCTGGT | -0.0709 |
| ATAAGCAACACAATTCGTGGTT | 0.695 |
| TACAGTGGAAACTATATTCTGT | 0.659 |
| TACAACTGGGCTGAACAGGGGA | 0.181 |
| TAAGCAACACAATTCGTGGTTT | -0.141 |
| TTAAAATCGAGGAATCTGGCAG | 0.087 |
| TACAATTCCACAACATTCTGAA | 0.364 |
| TCTTGCTGCAAGTCGAGACTGC | 0.000545 |
